Screening results (PubChem)
Sampled rows, rich in hits. Any-hit rate of the full collection: about 4.6%.
TRHR agonist: activates the human TRH receptor; activation, % at 2 µM; P34981; TRHR cells, calcium flux fluo-8, FDSS agonist mode; AID 493084; 360,000 tested, 0.18% active
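TRHR-expressing cells loaded with fluo-8 calcium dye; 23 nL library compound pin-transferred, kinetic FDSS fluorescence (Ex 480/Em 530) recorded about 180 s for agonist-induced calcium release, before a 10 nM TRH EC20 addition for potentiator mode.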
Epigenetic reg: derepresses silenced GFP reporter in murine cells; murine LDR cells, GFP reporter derepression, 30 h; Potency, µM (top dose mostly 53.9 µM), actives largely listed as activators; 280,000 tested, 0.2% active; AID 1865; active = well fitted activation curve with a large enough effect; inconclusive = small, poorly fitted or top-dose-only effect; also: nearly all actives have a fitted effect of over 60% in size
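Murine LDR cells carrying a silenced, genomically integrated CMV-driven GFP reporter were exposed to compound for 30 hours at 37 C. After PBS washes, GFP-positive cells (20–120 um objects) were counted by laser-scanning microplate cytometry.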
D1 PAM: potentiators of human D1 dopamine receptor; 360,000 tested, 0.036% active; P21728; potentiation, % at 10 µM; AID 504651; HEK293 TREx D1 cells, calcium flux, dopamine EC20 potentiation; in the data active = potentiation above about 30%
Target sequence (P21728 whole entry, looked up): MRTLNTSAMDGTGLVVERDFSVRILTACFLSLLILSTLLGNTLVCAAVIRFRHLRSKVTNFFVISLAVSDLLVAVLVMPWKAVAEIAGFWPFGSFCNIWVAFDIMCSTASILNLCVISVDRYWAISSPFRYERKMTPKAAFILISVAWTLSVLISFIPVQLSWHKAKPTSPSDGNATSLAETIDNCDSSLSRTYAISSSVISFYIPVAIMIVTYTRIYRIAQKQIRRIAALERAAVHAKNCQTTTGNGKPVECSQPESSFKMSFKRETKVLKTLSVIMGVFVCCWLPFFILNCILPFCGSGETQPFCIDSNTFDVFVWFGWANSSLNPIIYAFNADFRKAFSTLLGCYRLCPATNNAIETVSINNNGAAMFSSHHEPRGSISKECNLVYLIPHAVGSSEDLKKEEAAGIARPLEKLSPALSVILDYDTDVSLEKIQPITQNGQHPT
D1 antag: human D1 dopamine receptor antagonism; P21728; HEK293 TREx D1 cells, calcium flux, dopamine EC80; hits give low values; activity change, negative = inhibition, % at 10 µM; 360,000 tested, 3.2% active; AID 504652; in the data active = activity change below about -30%
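Tetracycline-induced HEK293 Trex D1 cells, force-coupled to calcium, dye-loaded; compounds added and read 180 s, then EC80 dopamine added and calcium flux tracked kinetically another 180 s.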
TRHR PAM: allosterically enhances the human TRH receptor | P34981 | TRHR cells, fluo-8 calcium fluorescence, EC20 TRH enhancement | enhancement, % at 2 µM | 360,000 tested, 0.66% active | AID 493056; in the data active = enhancement above about 30%
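Enhancer read-out: after compound pinning and an initial kinetic agonist-mode read, an EC20 of TRH (10 nM final) was injected and fluo-8 calcium signal (Ex 480/Em 530) followed at 1 s/cycle for 100 cycles in TRHR-expressing cells.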
D1 agonist: agonists of human D1 dopamine receptor | P21728 | HEK293 T-REx D1 cells, calcium flux, agonist mode | activation, % at 2 µM | 360,000 tested, 1% active | AID 504660
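Agonism was scored from calcium flux recorded over 180 s (1 read/s) after pintool compound addition, following a 10-cycle baseline. Cells were inducible force-coupled HEK293 TREx D1, plated overnight at 30 C and loaded with no-wash calcium dye.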
Large screens that a line does not name were inactive. Rule as the data show it, unless noted: active = activation above about 30%; inactive = the rest.

COc1ccc(OC)c(-c2cc(C(=O)N3CCCc4ccccc43)no2)c1	none
Cc1cc(C)n(-c2nc3nonc3nc2Nc2cccc(C)c2C)n1	D1 antag -32
COc1cccc(-c2nc3c(C#N)c[nH]n3c2NC2CCCCC2)c1OC	none
CC(C)c1ccc(-c2noc(SCC(=O)N(C)c3ccc(F)cc3)n2)cc1	D1 agonist 50
CC(=O)c1ccc(C(=O)Nc2nnc(-c3ccc(Cl)cc3)o2)cc1	D1 antag -32
O=C(NCCN1CCN(Cc2ccccc2)CC1)Nc1cc(Cl)cc(Cl)c1	D1 agonist 30
c1ccc(Nc2c3c(nc4ccccc24)CCC3)cc1	none (no result: D1 antag)
COc1ccc(CSCCNC(=S)Nc2ccccc2)cc1Cl	D1 antag -33
O=C(NCc1cccc(Br)c1)c1ccc(-n2cnc3cccnc32)cc1	none
O=C(NCCS(=O)(=O)N1CCN(c2ccccc2F)CC1)c1ccc(F)c(F)c1	D1 antag -33.3 (no result: Epigenetic reg)
CC(C)Sc1nc2c(c(=O)[nH]c(=O)n2C)n1Cc1ccccc1	none (no result: Epigenetic reg)
COC(=O)c1cc(CNC(=O)c2ccc(O)c(Cl)c2)ccc1OC	none
O=C1Cc2ccccc2Sc2ccccc21	none
Oc1[nH]c2ccc(Br)cc2c1N=Nc1ccc(F)cc1	D1 agonist 56 (no result: Epigenetic reg)
COc1cccc(N2CCN(C(=O)c3cccc(-n4c(C)nc5cccnc54)c3)CC2)c1	none
COc1cc(CN2CCN(S(=O)(=O)c3ccccc3)CC2)cc(OC)c1O	D1 antag -61
CC(=O)Nc1ccc(S(=O)(=O)N2CCC(c3nnc(-c4ccc(C)cc4)o3)CC2)cc1	D1 antag -33
COc1ccc(S(N)(=O)=O)cc1C(=O)NCCCN1CCN(c2ccc(C)cc2)CC1	D1 antag -42
O=C(NCCc1ccc(Cl)cc1)c1cc(-c2ccncc2)nc2ccccc12	none
CCNC(=O)C1CCCN1S(=O)(=O)c1ccc2ccccc2c1 (centres undefined)	none (no result: Epigenetic reg)
CN1CCc2c(sc(NC(=O)c3ccco3)c2C(N)=O)C1	none (no result: Epigenetic reg)
COc1ccc(C)cc1-n1nnnc1SCC1CCCCO1 (centres undefined)	D1 antag -36
Cc1cc2c(cc1S(=O)(=O)CCC(=O)N1CCCC(C)C1)OCC(=O)N2 (centres undefined)	none
CO[C@@H]1COC(=O)CCC[C@@H](C)[C@H](OC)COC(=O)[C@H](Cc2ccccc2)NC(=O)C/C=C\[C@H]1C	none (no result: TRHR agonist, D1 PAM, D1 antag, TRHR PAM, D1 agonist)
CCOc1ccc(CNC(=O)c2cc3c(=O)n(Cc4cccs4)ccc3nc2C)cc1	none
CCc1ccc2oc(=O)cc(CN3CCCCC3)c2c1	none (no result: Epigenetic reg)
COc1ccc(-c2noc(N3CCC(C(=O)Nc4ccc(C)c(F)c4)CC3)n2)cc1OC	none
O=C(Nc1ccc2ncccc2c1)Nc1ccc2ncccc2c1	D1 antag -35.6
CC(C)OC(=O)/C(C#N)=C/c1cn(Cc2ccccc2)c2ccccc12	none
COc1cccc(CC(=O)OC(C)C(=O)Nc2ccc(Cl)cn2)c1 (centres undefined)	D1 antag -35 (no result: Epigenetic reg)
C=C(C)CC(NCc1ccco1)c1ccc(OC)cc1 (centres undefined)	D1 antag -36
N#Cc1cccc(NC(=O)Nc2cccs2)c1	D1 antag -53, D1 agonist 42
COCCN(C(=O)C1=COCCO1)c1c(N)n(Cc2ccccc2)c(=O)[nH]c1=O	none (no result: Epigenetic reg)
CCOC(=O)C1CCN(C(=O)Cc2c(C(=O)O)n(CC)c3ccccc23)CC1	D1 antag -86.7
COc1cc(OC)cc(C(=O)NC(C(=O)Nc2ccc3c(c2)OCO3)C(C)C)c1 (centres undefined)	none (no result: Epigenetic reg, D1 PAM)
Cc1oc(C)c2c(=O)cc(-c3ccc4c(c3)OCO4)cc(OC(=O)c3ccccc3Br)c12	none
CCN(Cc1cccc(OC)c1)CC1CCCN(CCc2cccc(OC)c2)C1 (centres undefined)	D1 antag -38.9 (no result: Epigenetic reg)
COc1cccc(C(=O)NCC2OCCc3ccccc32)c1 (centres undefined)	none
CCN(Cc1ccccc1)C(=O)c1cc2c(=O)[nH]c3ccc(C)cc3c2s1	none
Cc1ccc(S(=O)(=O)NCCC(=O)N2CCN(c3cccc(Cl)c3)CC2)cc1C	D1 antag -30.3 (no result: Epigenetic reg)
O=C(COC(=O)Cc1ccc(S(=O)(=O)N2CCOCC2)s1)NCc1ccccc1	D1 antag -48.3
O=S(=O)(c1cnc[nH]1)N1CCCCCC1	D1 antag -45.2
c1ccc(COc2ccc(OCCCCN3CCCC3)cc2)cc1	D1 antag -34.4, D1 agonist 35.2
CCCCN1C(=O)/C(=C/C=C2\Oc3ccccc3N2CC)SC1=S	TRHR agonist 98, Epigenetic reg 1µM, D1 agonist 393
CSC1=NC(C(Cl)(Cl)Cl)N=C(c2ccc(C)cc2)N1 (centres undefined)	D1 antag -85.0
COc1ccccc1NC(=O)CSc1ncn[nH]1	none
O=C(CSc1nc(-c2ccccc2)ns1)N1CCOCC1	none
CCOC(=O)N1CCc2c(sc3c2c(=O)n(-c2ccc(Cl)cc2)c(=O)n3CC(=O)c2ccc(F)cc2)C1	Epigenetic reg inconclusive, D1 antag -31.3
Cc1cc(C)c(S(=O)(=O)c2ccc(Cl)cc2)c(=O)[nH]1	none (no result: Epigenetic reg)
COc1cc2ccccc2cc1C(=O)N(CCN(C)C)c1nc2c(F)cc(F)cc2s1	D1 antag -36 (no result: Epigenetic reg)
CCCCOC(=O)c1ccc(NC(=O)Cn2nnc3sc4c(c3c2=O)CCCC4)cc1	none
COc1ccc(S(=O)(=O)c2cn(C)c3cc(N4CCCC4)c(F)cc3c2=O)cc1	none
COc1ccc(CCNC(=O)CCCn2c(=O)c3ccccc3n(Cc3cccc(Cl)c3)c2=O)cc1OC	none
COc1cc(C)c(C(C)C)cc1S(=O)(=O)N1CCN(C)CC1	D1 antag -45.7
O=C(Cc1ccc(F)cc1)N1CCN(c2ccc([N+](=O)[O-])cc2)CC1	D1 antag -55 (no result: Epigenetic reg)
Cc1csc(NC(=O)c2cc(-c3ccco3)nc3ccccc23)n1	D1 antag -31.0
O=C(Nc1ccccc1N1CCCC1)c1cccc(Cl)c1Cl	D1 antag -32
Cc1cc2c(s1)c1cnn(Cc3cc(C(F)(F)F)cc(Cl)c3F)c(=O)c1n2C	D1 antag -35 (no result: Epigenetic reg)
O=c1c2ccccc2nc(/C=C/c2ccc(O)cc2)n1CCc1ccccc1	D1 antag -41
CCc1ccc2c(c1)c(=O)c(C(=O)c1ccc(C)cc1)cn2CC(=O)Nc1ccc2c(c1)OCCO2	none
COc1ccc(-c2csc(NC(=O)C3CCCCN3S(=O)(=O)c3ccccc3)n2)cc1 (centres undefined)	D1 antag -37
